# Laboratory results from PubChem BioAssay AID1159580 (chemical genetic matrix, 2015).
# Out of some 5,500 compounds screened, about 2,000 (36%) were called active. Inconclusive results (about 18%) are left out. The list shows a part of the results. A number with no mark means an inactive call. No stated cut-off is given here; in the data, active means normalized growth mostly below about 0.91 (no sharp cut-off); inconclusive means no clear call, values can overlap the other calls; inactive means mostly above about 0.92.
# Assay: chemical genetic growth profiling, strain panel (AID 1159580);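 further: tested at 20 µM; growth read once vehicle control cultures reached saturation at 30 °C; 1 = growth at the plate median or of vehicle wells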
# Conditions: growth OD
# [1] = S. cerevisiae deletion strains, locus YAL013W, strain DEP1, stronger effect = lower value
# [2] = S. cerevisiae deletion strains, locus YBR229C, strain ROT2, stronger effect = lower value
# [3] = S. cerevisiae deletion strains, locus YDL101C, strain DUN1, stronger effect = lower value
# [4] = S. cerevisiae deletion strains, locus YDR150W, strain NUM1, stronger effect = lower value
# [5] = S. cerevisiae deletion strains, locus YEL061C, strain CIN8, stronger effect = lower value
# [6] = S. cerevisiae deletion strains, locus YGR078C, strain PAC10, stronger effect = lower value
# [7] = S. cerevisiae deletion strains, locus YHR030C, strain SLT2, stronger effect = lower value
# [8] = S. cerevisiae deletion strains, locus YHR087W, strain rtc3, stronger effect = lower value
# [9] = S. cerevisiae deletion strains, locus YJR043C, strain POL32, stronger effect = lower value
# [10] = S. cerevisiae deletion strains, locus YJR075W, strain HOC1, stronger effect = lower value
# [11] = S. cerevisiae deletion strains, locus YLR039C, strain RIC1, stronger effect = lower value
# [12] = S. cerevisiae deletion strains, locus YLR058C, strain SHM2 (second series), stronger effect = lower value
# [13] = S. cerevisiae deletion strains, locus YLR085C, strain ARP6, stronger effect = lower value
# [14] = S. cerevisiae deletion strains, locus YLR262C, strain YPT6, stronger effect = lower value
# [15] = S. cerevisiae deletion strains, locus YML094W, strain GIM5, stronger effect = lower value
# [16] = S. cerevisiae deletion strains, locus YMR219W, strain ESC1, stronger effect = lower value
# [17] = S. cerevisiae deletion strains, locus YMR263W, strain SAP30, stronger effect = lower value
# [18] = S. cerevisiae deletion strains, locus YNL128W, strain TEP1, stronger effect = lower value
# [19] = S. cerevisiae deletion strains, locus YNL153C, strain GIM3, stronger effect = lower value
# [20] = S. cerevisiae deletion strains, locus YNL298W, strain CLA4 (second series), stronger effect = lower value
# [21] = S. cerevisiae deletion strains, locus YNL322C, strain KRE1, stronger effect = lower value
# [22] = S. cerevisiae deletion strains, locus YNR030W, strain Alg12, stronger effect = lower value
# [23] = S. cerevisiae deletion strains, locus YPL055C, strain LGE1, stronger effect = lower value
# [24] = S. cerevisiae deletion strains, locus YPL241C, strain CIN2, stronger effect = lower value
# [25] = S. cerevisiae deletion strains, locus YPR135W, strain CTF4, stronger effect = lower value
# [26] = S. cerevisiae strains, strain wild type, stronger effect = lower value
structure (smiles),measurement,setting,value
Cc1onc(-c2ccccc2)c1C(=O)On1c(-c2ccccc2)nc2ccccc2c1=O,normalized growth,[1],0.963
same,normalized growth,[2],0.988
same,normalized growth,[3],0.944
same,normalized growth,"S. cerevisiae deletion strains, locus YDL134C, strain PPH21, stronger effect = lower value",0.922 (active)
same,normalized growth,[4],0.902
same,normalized growth,[5],0.933
same,normalized growth,[6],0.953
same,normalized growth,[7],0.196 (active)
same,normalized growth,[8],1.05
same,normalized growth,[9],0.987
same,normalized growth,[10],0.92
same,normalized growth,[11],0.236 (active)
same,normalized growth,[12],0.979
same,normalized growth,[13],0.537 (active)
same,normalized growth,[14],0.21 (active)
same,normalized growth,[15],0.934
same,normalized growth,[16],0.953
same,normalized growth,[17],0.932
same,normalized growth,[18],0.961
same,normalized growth,[19],1
same,normalized growth,[20],0.816 (active)
same,normalized growth,[21],0.928 (active)
same,normalized growth,[22],0.852 (active)
same,normalized growth,"S. cerevisiae deletion strains, locus YOL006C, strain TOP1, stronger effect = lower value",0.63 (active)
same,normalized growth,[23],0.973
same,normalized growth,[24],0.82 (active)
same,normalized growth,[25],0.368 (active)
same,normalized growth,[26],0.888 (active)
CC(=O)c1ccccc1OC(=O)c1c(-c2c(Cl)cccc2Cl)noc1C,normalized growth,[1],0.996
same,normalized growth,[2],0.994
same,normalized growth,"S. cerevisiae deletion strains, locus YCL061C, strain MRC1, stronger effect = lower value",0.996
same,normalized growth,[3],1.02
same,normalized growth,[4],0.882
same,normalized growth,[5],1.01
same,normalized growth,[6],1.01
same,normalized growth,"S. cerevisiae deletion strains, locus YGR229C, strain SMI1, stronger effect = lower value",0.998
same,normalized growth,[7],0.834
same,normalized growth,[8],0.988
same,normalized growth,[9],0.984
same,normalized growth,[10],1.01
same,normalized growth,"S. cerevisiae deletion strains, locus YKL190W, strain CNB1, stronger effect = lower value",0.995
same,normalized growth,[11],0.923
same,normalized growth,[12],1
same,normalized growth,[13],0.985
same,normalized growth,[14],0.935
same,normalized growth,[15],1.04
same,normalized growth,[16],1
same,normalized growth,[17],0.991
same,normalized growth,[18],1
same,normalized growth,[19],1
same,normalized growth,[20],1.02
same,normalized growth,[21],1.01
same,normalized growth,[22],1
same,normalized growth,[23],1.02
same,normalized growth,[24],0.996
same,normalized growth,[25],1.12
same,normalized growth,[26],1.01
